Experimental data as given in PubChem BioAssay (NCI).
The panel holds about 83,000 compounds, 20% with a hit somewhere; the sample as a whole holds those more often.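 96-well plates, one dose, 48 hours. Percent growth reported; active if below 10.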 Activity calls are given as the source filed them.

Each compound was assayed on HCT-116 colon (assay: NCI-60 one-dose screen, 48 h (100 = growth as untreated, 0 = no growth, -100 = all killed)). Conditions: 10 µM.

Structure (SMILES)	growth
Cc1ccc(C)n1-c1ccsc1C(=O)NNC(=O)CCl	78% (inactive)
C/C(=C\c1cc(Cl)ccc1OCC(=O)O)[N+](=O)[O-]	109% (inactive)
COc1cc2nn(-c3ccccc3N)nc2cc1OC	103% (inactive)
CCS(=O)(=O)CCCl	98.7% (inactive)
CC(=O)C1CCCCC1	102% (inactive)
COc1ccc(NC(=O)CCl)cc1	53.5% (inactive)
CC1CCCCN1C(=S)Nc1ccc(S(=O)(=O)N2CCCCC2)cc1 (stereo not drawn)	91.5% (inactive)
CN(C)c1nc2c([nH]1)c(=O)n(C)c(=O)n2C	97% (inactive)
O=C1NC(=O)C2C(=O)NC(=O)C1C21CCc2ccccc21 (stereo not drawn)	96.7% (inactive)
c1csc(-c2cc(-c3cc(-c4cccs4)[nH]n3)n[nH]2)c1	91.4% (inactive)
CC(=O)CC(=O)N(C)C	95.6% (inactive)
CS(=O)CC1=NC(=N)N=C1CS(C)=O (stereo not drawn)	102% (inactive)
COc1cc(OC)c2ccc(=O)oc2c1	109% (inactive)
Cc1ccc(/C=C2\SC(=S)N(c3ccc(F)cc3)C2=O)o1	64.5% (inactive)
N/N=C(/Cc1ccccc1)NNC(N)=S	86.3% (inactive)
COc1cc2c(cc1OC)[C@H](C(=O)O)[C@@H](c1ccc(OC(C)C)c(OC)c1)N(C)C2=O	101% (inactive)
O=c1cc(-c2ccccc2)nc2cc(-c3ccco3)[nH]n12	90.3% (inactive)
CC(C)NC(=O)OCc1c(COC(=O)NC(C)C)c(-c2ccc(Cl)c(Cl)c2)n2c1SCC2	29.9% (inactive)
CCOC(=O)c1cc(/C=C/c2cccc(Cl)c2)on1	-57.7% (active)
C/C(=C\c1ccc([N+](=O)[O-])cc1)C(=O)O	97.3% (inactive)

Structure (SMILES)	growth
Cc1cc2nc(CC(=O)c3ccccc3)c(=O)[nH]c2cc1C	80.3% (inactive)
CCNCCCCNCCCCNCCCCNCCCCNCC	92.6% (inactive)
CC(C)(O)C#CC#CC(C)(C)O	96.5% (inactive)
COc1cc(-c2ccc(NC(=O)NC3CC3)c(OC)c2)ccc1NC(=O)NC1CC1	36.9% (inactive)
COc1nc(N)nc2c1ncn2C1OC(CO)CC1O (stereo not drawn)	98.8% (inactive)
COC(=O)c1cc(-c2ccc(Cl)c(Cl)c2)[nH]c(=O)c1C#N	97.2% (inactive)
c1ccc2c(c1)Sc1ccccc1S2	106% (inactive)
C=CCNc1nnc(C)s1	104% (inactive)
CCCCNC(=O)C(=O)NCCCC	104% (inactive)
COc1ccc2c(c1)CCc1c-2n[nH]c1-c1[nH]nc2c1CCc1cc(OC)ccc1-2	32.4% (inactive)
CC(=O)Cc1cc(-c2cc(CC(C)=O)[nH]n2)n[nH]1	103% (inactive)
C1CNC(C2=NCCN2)=N1	96.7% (inactive)
COC(=O)c1[nH]c(=O)c(C#N)c(C(=O)OC)c1C(=O)c1ccccc1	99.3% (inactive)
CC1=CC(=O)c2ccccc2C1=O	104% (inactive)
COC(=O)C(C)Oc1ccc(OC#N)cc1 (stereo not drawn)	108% (inactive)
CCOC(=O)C(=O)C=P(c1ccccc1)(c1ccccc1)c1ccccc1	100% (inactive)
CNC(=S)NC(C)(C)C	102% (inactive)
O=C(Cc1ccc(OCc2ccccc2)cc1)NCc1ccc2c(c1)OCO2	40.4% (inactive)
O=C(Nc1cccc(NC(=O)Nc2cc(C(F)(F)F)ccc2Cl)c1)Nc1cc(C(F)(F)F)ccc1Cl	13.2% (inactive)

The compounds below were run on HCC-2998 colon in the same assay as above. Conditions: 10 µM.

Structure (SMILES)	growth
Cc1ccc(C)n1-c1ccsc1C(=O)NNC(=O)CCl	116% (inactive)
C/C(=C\c1cc(Cl)ccc1OCC(=O)O)[N+](=O)[O-]	111% (inactive)
COc1cc2nn(-c3ccccc3N)nc2cc1OC	95.8% (inactive)
CCS(=O)(=O)CCCl	125% (inactive)
CC(=O)C1CCCCC1	103% (inactive)
COc1ccc(NC(=O)CCl)cc1	99.6% (inactive)
CC1CCCCN1C(=S)Nc1ccc(S(=O)(=O)N2CCCCC2)cc1 (stereo not drawn)	112% (inactive)
CN(C)c1nc2c([nH]1)c(=O)n(C)c(=O)n2C	89.8% (inactive)
O=C1NC(=O)C2C(=O)NC(=O)C1C21CCc2ccccc21 (stereo not drawn)	115% (inactive)
c1csc(-c2cc(-c3cc(-c4cccs4)[nH]n3)n[nH]2)c1	111% (inactive)
CC(=O)CC(=O)N(C)C	108% (inactive)
CS(=O)CC1=NC(=N)N=C1CS(C)=O (stereo not drawn)	104% (inactive)
COc1cc(OC)c2ccc(=O)oc2c1	94.8% (inactive)
Cc1ccc(/C=C2\SC(=S)N(c3ccc(F)cc3)C2=O)o1	118% (inactive)
N/N=C(/Cc1ccccc1)NNC(N)=S	117% (inactive)
COc1cc2c(cc1OC)[C@H](C(=O)O)[C@@H](c1ccc(OC(C)C)c(OC)c1)N(C)C2=O	108% (inactive)
O=c1cc(-c2ccccc2)nc2cc(-c3ccco3)[nH]n12	91.7% (inactive)
CC(C)NC(=O)OCc1c(COC(=O)NC(C)C)c(-c2ccc(Cl)c(Cl)c2)n2c1SCC2	72.8% (inactive)
CCOC(=O)c1cc(/C=C/c2cccc(Cl)c2)on1	97.2% (inactive)
C/C(=C\c1ccc([N+](=O)[O-])cc1)C(=O)O	101% (inactive)

Structure (SMILES)	growth
Cc1cc2nc(CC(=O)c3ccccc3)c(=O)[nH]c2cc1C	110% (inactive)
CCNCCCCNCCCCNCCCCNCCCCNCC	101% (inactive)
CC(C)(O)C#CC#CC(C)(C)O	96.4% (inactive)
COc1cc(-c2ccc(NC(=O)NC3CC3)c(OC)c2)ccc1NC(=O)NC1CC1	68.2% (inactive)
COc1nc(N)nc2c1ncn2C1OC(CO)CC1O (stereo not drawn)	105% (inactive)
COC(=O)c1cc(-c2ccc(Cl)c(Cl)c2)[nH]c(=O)c1C#N	117% (inactive)
c1ccc2c(c1)Sc1ccccc1S2	92.5% (inactive)
C=CCNc1nnc(C)s1	112% (inactive)
CCCCNC(=O)C(=O)NCCCC	114% (inactive)
COc1ccc2c(c1)CCc1c-2n[nH]c1-c1[nH]nc2c1CCc1cc(OC)ccc1-2	80.9% (inactive)
CC(=O)Cc1cc(-c2cc(CC(C)=O)[nH]n2)n[nH]1	112% (inactive)
C1CNC(C2=NCCN2)=N1	92.3% (inactive)
COC(=O)c1[nH]c(=O)c(C#N)c(C(=O)OC)c1C(=O)c1ccccc1	113% (inactive)
CC1=CC(=O)c2ccccc2C1=O	108% (inactive)
COC(=O)C(C)Oc1ccc(OC#N)cc1 (stereo not drawn)	105% (inactive)
CCOC(=O)C(=O)C=P(c1ccccc1)(c1ccccc1)c1ccccc1	107% (inactive)
CNC(=S)NC(C)(C)C	115% (inactive)
O=C(Cc1ccc(OCc2ccccc2)cc1)NCc1ccc2c(c1)OCO2	77.2% (inactive)
O=C(Nc1cccc(NC(=O)Nc2cc(C(F)(F)F)ccc2Cl)c1)Nc1cc(C(F)(F)F)ccc1Cl	37.6% (inactive)
